Screens (PubChem)
An excerpt weighted towards active compounds, which were near 5.4% of everything screened.
SKKanGAS inh: SKKanGAS growth inhibition; S. pyogenes SKKanGAS, kanamycin growth, BacTiter-Glo, 6 h; inhibition, % at 7.5 µM; 1.3% of 300,000 active; AID 1662;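 active = mean replicate score, as percent of positive control median, at least 50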;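 note: strain carries kanamycin resistance gene driven by streptokinase promoter and grows in 40 µg/ml kanamycin; loss of luminescence reflects streptokinase promoter inhibition or plain growth inhibition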
Mdm2-MdmX inh: inhibitors of human Mdm2/MdmX interaction. SaOS-2 split-luciferase Mdm2/MdmX complementation, luminescence. 3% of 330,000 active. O15151+Q00987. inhibition, % at 8 µM;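 active = inhibition of at least 50% at 8 µM in the primary screen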
Target sequence (O15151 whole entry, looked up): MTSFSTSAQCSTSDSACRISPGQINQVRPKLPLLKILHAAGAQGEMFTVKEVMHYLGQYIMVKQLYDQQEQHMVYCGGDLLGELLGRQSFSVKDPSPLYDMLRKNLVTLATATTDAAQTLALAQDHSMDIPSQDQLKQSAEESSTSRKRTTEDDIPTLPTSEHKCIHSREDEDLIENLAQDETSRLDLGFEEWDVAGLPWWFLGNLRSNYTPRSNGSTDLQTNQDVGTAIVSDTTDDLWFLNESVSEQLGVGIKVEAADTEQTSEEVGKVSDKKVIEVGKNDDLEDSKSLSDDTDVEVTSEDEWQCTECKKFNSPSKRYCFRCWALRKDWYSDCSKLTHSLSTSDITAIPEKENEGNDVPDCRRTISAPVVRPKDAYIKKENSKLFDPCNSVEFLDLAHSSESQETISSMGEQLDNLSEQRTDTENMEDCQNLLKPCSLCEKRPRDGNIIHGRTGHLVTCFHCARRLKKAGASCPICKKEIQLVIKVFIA
Target sequence (Q00987 whole entry, looked up): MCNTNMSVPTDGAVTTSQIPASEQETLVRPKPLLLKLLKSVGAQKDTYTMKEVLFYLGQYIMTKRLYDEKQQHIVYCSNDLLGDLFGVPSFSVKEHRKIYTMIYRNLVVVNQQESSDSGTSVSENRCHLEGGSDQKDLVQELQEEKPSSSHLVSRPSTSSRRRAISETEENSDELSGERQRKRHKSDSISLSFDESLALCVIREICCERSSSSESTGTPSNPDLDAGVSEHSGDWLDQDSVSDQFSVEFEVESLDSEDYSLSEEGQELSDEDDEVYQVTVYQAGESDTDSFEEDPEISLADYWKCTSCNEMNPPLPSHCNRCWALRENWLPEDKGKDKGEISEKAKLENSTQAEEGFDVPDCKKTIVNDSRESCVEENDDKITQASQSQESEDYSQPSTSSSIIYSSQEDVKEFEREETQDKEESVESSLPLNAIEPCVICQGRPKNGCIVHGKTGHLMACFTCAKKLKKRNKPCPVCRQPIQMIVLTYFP
MPTP inh: blocks calcium-induced mitochondrial swelling; isolated mouse mitochondria, Ca2+ swelling absorbance, 30 min; inhibition, % at 10 µM; 1.4% of 360,000 active;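 active = inhibition of 50% or more, scaled per plate between neutral and stimulator controls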
Beta cell apopt: blocks beta cell apoptosis. INS-1E cytokine-induced death, ATP luminescence, 48 h; percent of positive-control rescue, neutral wells zero. protection from apoptosis, % (no concentration beside the values). 0.8% of 300,000 active;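 active = Every replicate reaches about 75%, or at least half do and their mean reaches it too, limit read from the data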;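 note: higher means more ATP so stronger rescue from cytokine killing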
Calb FLC: affects C. albicans growth with fluconazole; C. albicans CaCi-2 (fluconazole-resistant clinical isolate) + fluconazole, Alamar Blue growth, 48 h; growth inhibition, % (no concentration beside the values); 0.57% of 300,000 active;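 active = growth inhibition above about 58% in most replicates, limit read from the data, passing the limit was not always enough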;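 note: all wells also contain fluconazole at 8 µg/ml as a sub-toxic cotreatment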
CSC inhib: blocks cancer stem cells; 1.1% of 300,000 active; AID 2717; inhibition, % at 7.5 µM; cancer stem cell-like cells viability, luminescence; in the data active = inhibition above about 75%; tested in HMLE shEcad cells
Mdm2 MdmX conf: human Mdm2/MdmX binding inhibition, confirmed; AID 489028; 55% of 10,000 active; shares compounds with Mdm2-MdmX inh; luminescent assay; inhibition, % at 8 µM; in the data active = inhibition above about 40%
Full FLuc ctr: counter-screen for Mdm2/MdmX inhibitors: full-length luciferase; shares compounds with Mdm2-MdmX inh; SaOS-2 full-length luciferase counterscreen, luminescence; inhibition, % at 8 µM; 77% of 6,200 active;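 active = mean inhibition at 8 µM reaching about 37%, which flags the compound as non-specific, limit read from the data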;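 note: p53-null SaOS-2 cells with luciferase driven by a doxycycline-inducible promoter; compound on cells about two nights before reading with doxycycline added after day one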
A number is an active result; . = inactive; ? = inconclusive; / = not tested or not shown.

SMILES	SKKanGAS inh	Mdm2-MdmX inh	MPTP inh	Beta cell apopt	Calb FLC	CSC inhib	Mdm2 MdmX conf	Full FLuc ctr
COc1ccccc1N1CCN(C(=O)c2ccc3nc(-c4ccco4)c(-c4ccco4)nc3c2)CC1	.	54	.	.	.	.	.	/
O=C(/C=C/c1ccco1)NCCc1ccccc1	.	.	.	.	.	/	/	/
COc1cccc(-c2cc(C(=O)Nc3ccc(N(C)C(C)=O)cc3)c3cc(Br)ccc3n2)c1	.	62	.	.	.	.	.	/
Cn1c(SCC(=O)NC(C)(C)C)nnc1-c1cnccn1	.	.	.	.	.	.	/	/
O=C1C2C3C=CC(C3)C2C(=O)N1Cc1ccc(CN2C(=O)C3C4C=CC(C4)C3C2=O)cc1 (stereo unspecified)	.	.	.	.	.	.	/	/
COc1cccc(OC)c1OCCOCCN1CCN(C)CC1	.	.	.	.	.	.	/	/
CC(C)C[C@@H](CO)N(Cc1ccccc1)S(=O)(=O)N(Cc1ccccc1)[C@@H](CO)CC(C)C	/	83	.	.	/	126	.	/
CCN(c1ccc(OC)cc1)S(=O)(=O)N1CCCC(C(=O)NC(C)c2ccccc2)C1 (stereo unspecified)	/	/	.	/	/	/	/	/
CCOc1ccc(NC(=O)c2ccc(NC(=O)CSc3nc4ccccc4c(=O)[nH]3)cc2)cc1	.	55.7	.	.	.	.	.	/
CCCN(CCC)CCNC(=O)c1cc2c(=O)n(CC)c3ccccc3c2s1	.	70.5	.	.	.	.	45.6	68.9
O=c1[nH]c2ccccc2nc1-c1ccccc1	.	.	.	.	.	.	/	/
Nc1nc2ccc([N+](=O)[O-])cc2[nH]1	.	.	.	/	.	.	/	/
COc1ccccc1Nc1nc(NCCC(C)C)nc(N)c1[N+](=O)[O-]	.	53	.	.	.	.	41	80
Cc1ccc(C)c(SCC(=O)Nc2cccc(S(=O)(=O)NC3=NCCCCC3)c2)c1	.	.	.	.	.	.	/	/
CCc1ccc(NC(=O)[C@H](C)NC(=O)C2CCN(C(=O)[C@@H](N)CC(C)C)CC2)cc1	.	.	.	.	.	.	/	/
O=C(Cc1ccc(-c2ccccc2)cc1)Nc1ccccn1	.	68.5	.	.	.	.	55.1	62.1
COc1cc2c(cc1NC(=O)CN1C(=O)NC3(CCc4ccccc43)C1=O)oc1ccccc12 (stereo unspecified)	.	69.2	.	.	.	.	.	/
Cc1ccc(-c2nnn(CC(=O)N(Cc3ccccc3F)C(C(=O)NC3CCCC3)c3ccncc3)n2)o1 (stereo unspecified)	.	.	.	.	.	.	/	/
O=C(CNC(=O)C(c1ccccc1)c1ccccc1)N/N=C/c1ccc(O)cc1O	.	69.6	.	.	.	132.5	77.4	37.9
COc1cc(N=Nc2ccccc2C(=O)O)ccc1O	.	.	.	.	/	.	/	/
N#Cc1nc(COc2ccc(-c3ccccc3)cc2)oc1NCCCN1CCOCC1	.	.	.	.	.	/	/	/
O=C(Cn1c(=O)oc2ccccc21)N1CCN(c2ccc(N3CCOCC3)nn2)CC1	.	.	.	.	.	.	/	/
O=S(=O)(c1ccc(Cl)cc1)N1CCC(O)(CN2CCN(Cc3ccccc3)CC2)CC1	.	.	.	.	.	.	/	/
Cn1ncc2c(O/N=C(\N)c3ccc(C(F)(F)F)cc3)ncnc21	.	98	.	.	.	.	46	.
Cc1ncc([N+](=O)[O-])n1CCOC(=O)c1cc(Cl)cc(Cl)c1N	.	.	.	.	.	.	/	/
SMILES	SKKanGAS inh	Mdm2-MdmX inh	MPTP inh	Beta cell apopt	Calb FLC	CSC inhib	Mdm2 MdmX conf	Full FLuc ctr
COc1ccc(/C=N/NC(=O)c2cccnc2)cc1COc1ccc([N+](=O)[O-])c(C)c1	.	52	.	.	.	.	55	48
CC1Cc2ccccc2N1c1ncnc(N)c1[N+](=O)[O-] (stereo unspecified)	.	90.6	.	.	.	.	93.2	54.4
CCOc1cc(/C=N/NC(=O)N/N=C/c2ccc(O)c(OCC)c2)ccc1O	.	60	/	.	.	.	49	81
Cc1ccc(-c2nc(C(=O)NCC3CCCO3)cc3c2[nH]c2ccccc23)cc1 (stereo unspecified)	.	73	.	.	.	.	44	66
COc1ccccc1/C=C/C=C1\Oc2c(ccc(O)c2CN(C)C)C1=O	.	61	.	.	.	.	43	44
C=C(C)C(=O)N1CC2(CC(c3cccc(NC(=O)CC(c4ccccc4)c4ccccc4)c3)=NO2)C[C@H]1C(N)=O (stereo partly specified)	.	.	.	.	.	.	/	/
NC(=S)NCc1cccnc1	.	.	.	.	.	.	/	/
COc1ccc2c(c1)[nH]c1c(=O)n(N)cnc12	.	.	.	.	.	/	/	/
Cn1ncc2c(Nc3ccc(-c4ccccc4)cc3)ncnc21	.	76	.	.	?	.	48	73
Cc1sc(NC(=O)c2cc(-c3ccc(Cl)cc3)nc3ccccc23)c(C(N)=O)c1C	.	73	.	.	.	.	.	76
Cc1ccc(Cn2c(CCNc3nc(-c4ccc(Cl)c([N+](=O)[O-])c4)cs3)nc3cc(Cl)c(Cl)cc32)cc1	.	92.9	.	.	.	.	.	/
COc1ccc(C(=O)/C=C/c2ccc(OC(=O)c3cc(OC)c(OC)c(OC)c3)cc2)cc1	.	57	.	.	.	.	.	/
CC(=O)NC12CC3CC(C1)CC(C(=O)OCC(=O)c1cc(C)n(C)c1C)(C3)C2	/	.	.	.	/	.	/	/
Cc1oc(-c2ccc3c(c2)OCCO3)cc1C(=O)O	.	.	.	.	.	.	/	/
COc1ccc(C(C(=O)NCc2ccccc2)N(C(=O)c2snc(C(N)=O)c2N)c2ccccc2OC)cc1OC (stereo unspecified)	.	.	.	.	.	.	/	/
COc1ccc(N2C(=O)N3[C@H](c4cccc(C)c4)[C@@H]4C(=O)N(Cc5ccccc5)C(=O)[C@@H]4[C@]3(Cc3ccccc3)C2=O)cc1	.	69.8	/	.	.	.	79.7	.
O=C(NCc1ccccc1)Nc1cccn(Cc2c(F)cccc2Cl)c1=O	.	55.6	.	.	.	.	43.4	73.0
C=CC[n+]1c(-c2ccc(C)cc2)csc1Nc1c(C)n(C)n(-c2ccccc2)c1=O	.	.	.	/	.	.	/	/
Cc1ccc(OCCNC(=O)c2cncc(Br)c2)cc1C	.	60.3	.	.	.	.	48.3	59.6
Cc1nn(-c2cc(N3CCCCC3)ccc2N)c(=O)c2ccccc12	.	.	.	.	.	.	/	/
c1ccc(-c2csc3ncnc(-n4cnc5ccccc54)c23)cc1	.	.	.	/	.	.	/	/
Nc1nnc(CC2=CCCCC2)s1	.	.	.	.	.	.	/	/
Cc1ccc(/C=C2/Sc3ccccc3N(CC(=O)NCC3CCCO3)C2=O)cc1 (stereo unspecified)	.	.	.	.	.	.	/	/
Cc1cccc(NC(=O)CSc2cccc3cccnc23)c1C	.	.	.	.	.	.	/	/
Cc1cccc(C(=O)Nc2sc(C)c(-c3ccccc3)c2C#N)c1	.	.	.	.	.	.	/	/
Cc1nn(-c2ccccc2)c(C)c1CN(C)C(=O)c1ccc(S(=O)(=O)NCc2ccco2)cc1	/	.	.	.	/	/	/	/
